From PubChem BioAssay (Tox21)
Records with an inconclusive call do not appear. Activity calls are given as the source filed them. Unless noted, calls come from the whole dose curve; as a rule, active = well fitted curve in the direction sought with a large enough effect in the repeat runs; inconclusive = weak or mixed curves; inactive = no such curve, though single readings can be large; an effect the other way counts as inactive or inconclusive.

Columns and labels:
[1] = qHTS assay to identify small molecule antagonists of the estrogen receptor beta (ER-beta) signaling pathway - cell viability counter screen (AID 1259382);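 note: HEK293T cells carrying ER-beta-UAS-bla reporter stimulated with estradiol; series mostly up to about 92 µM; nearly all actives have a fitted effect of over 55% in size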
Outline: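 ER-beta-UAS-bla HEK293T cells (2,000/well, 2% charcoal-stripped FBS) were pre-incubated 6 hr at 37C, then given compound plus 1nM final 17-beta-estradiol for 16 hr. Viability was read in the same wells by CellTiter-Glo luminescence after 30 min at room temperature.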

[2] = target: Estrogen receptor (Homo sapiens) (UniProt P03372); assay: qHTS assay to identify small molecule agonists of the estrogen receptor alpha (ER-alpha) signaling pathway in the presence of an antagonist (AID 1259383; calls by dose curve; note: top concentration of the series differs between compounds; nearly all actives have a fitted effect of over 15% in size)
Outline: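 VM7Luc4E2 cells (endogenous full-length ER-alpha, 4×ERE-luciferase) were precultured 5 days in phenol red-free medium with 10% charcoal-stripped FBS, given 10.0nM ICI-182,780 (final), then treated with compounds at 15 concentrations for 22hr at 37C; luminescence read with ONE-Glo.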

[3] = target: Thyrotropin receptor (Homo sapiens) (UniProt P16473); assay: qHTS assay to identify small molecule antagonists of the thyroid stimulating hormone receptor (TSHR) signaling pathway (AID 1259385; calls by dose curve; note: nearly all actives have a fitted effect of over 20% in size)
Outline: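 TSHR-HEK293 cells (800/well) plated 18 h, then compounds with Ro20-1724 and TSH at 1.5 ng/mL final, 30 min at room temperature. cAMP quantified by HTRF (cAMP-d2/anti-cAMP-cryptate, 1 h); 15 concentrations in triplicate.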

[4] = qHTS assay to identify small molecule agonists of the estrogen receptor alpha (ER-alpha) signaling pathway in the presence of an antagonist - cell viability counter screen (AID 1259386);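 note: series mostly up to about 92 µM; cells exposed to compounds for 22 h at 37 °C before the viability read; nearly all actives have a fitted effect of over 30% in size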
Outline: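 VM7Luc4E2 cells (endogenous full-length ER-alpha, 4×ERE-luciferase) were held 5 days in phenol red-free medium with 10% charcoal-stripped FBS, plated, then given 10.0nM ICI-182,780 and compounds at 15 concentrations for 22hr at 37C; viability read by CellTiter-Fluor fluorescence.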

[5] = target: Progesterone receptor (Homo sapiens) (UniProt P06401); assay: qHTS assay to identify small molecule agonists of the progesterone receptor (PR) signaling pathway (AID 1346784; calls by dose curve; note: nearly all actives have a fitted effect of over 30% in size)
Outline: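 Compounds were tested for PR agonism in HEK 293T cells bearing a beta-lactamase gene under UAS control. Treatment lasted 16 hr at 37C; signal came from fluorescence of a FRET substrate.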

[6] = target: Progesterone receptor (Homo sapiens) (UniProt P06401); assay: qHTS assay to identify small molecule antagonists of the progesterone receptor (PR) signaling pathway (AID 1346795; active = well fitted inhibition curve with a large enough effect in the signal ratio in the repeat runs, not every such curve was filed as active; the % refers to the signal ratio)
Outline: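 In HEK293T cells bearing the PR-UAS-bla reporter, compound effects on promegestone-driven (1 nM) beta-lactamase expression are assessed after 16 hr using a fluorescent FRET substrate incubated 2 hr at room temperature.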

[7] = qHTS assay to identify small molecule agonists of the progesterone receptor (PR) signaling pathway - cell viability counter screen (AID 1346799; calls by dose curve; note: nearly all actives have a fitted effect of over 45% in size)
Outline: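 Here, 3,000 PR-UAS-bla HEK293T cells per well were treated with compounds for 16 hr after a 6 hr preincubation at 37C and 5% CO2; cell viability is the CellTiter-Glo luminescence signal.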

[8] = qHTS assay to identify small molecule antagonists of the TGF-beta/Smad signaling pathway - cell viability counter screen (AID 1346824); note: nearly all actives have a fitted effect of over 50% in size
Outline: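 SBE-bla HEK 293T cells, incubated overnight, then compound plus 0.25 ng/mL TGF-beta1 (stock added) for 5 hr at 37 C. Viability was read in the same wells by CellTiter-Glo luminescence after 30 min at room temperature.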

[9] = qHTS assay to identify small molecule agonists of the TGF-beta/Smad signaling pathway - cell viability counter screen (AID 1346829); note: top concentration of the series differs between compounds; nearly all actives have a fitted effect of over 45% in size
Outline: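 CellTiter-Glo luminescence readout; SBE-bla HEK 293T cells, overnight plating, compound 5 hr at 37 C/5% CO2, then bla substrate 2 hr RT, then CellTiter-Glo 30 min RT.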

[10] = qHTS assay to identify small molecule agonists of the TGF-beta/Smad signaling pathway (AID 1346859; active = well fitted activation curve with a large enough effect in the signal ratio in the repeat runs, not every such curve was filed as active; the % refers to the signal ratio; note: series mostly up to about 77 µM)
Outline: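 Each well held 4,000 SBE-bla HEK 293T cells incubated overnight before compound addition; 5 hr later the cleavable FRET substrate went on for 2 hr at room temperature, and fluorescence was read at two emissions.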

[11] = Human pregnane X receptor (PXR) small molecule agonists, qHTS cell viability counter screen (AID 1346977); note: nearly all actives have a fitted effect of over 50% in size
Outline: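 Tox21 qHTS format; PXR-Luc HepG2, 2,000/well, charcoal-stripped FBS 5%. Cpd exposure 24hr. Read: CellTiter-Fluor fluorescence, multiplexed with luciferase.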

[12] = Caspase-3/7 induction in HepG2 cells by small molecules, qHTS assay (AID 1346978); note: nearly all actives have a fitted effect of over 15% in size
Outline: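 Wild-type HepG2 cells, 2,000/well, settled 5 hr at 37 C and 5% CO2, then compound-treated for 17 hr; caspase-3/7 activity read by luminescent Caspase-Glo 3/7 after 30 min at room temperature.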

[13] = Caspase-3/7 induction in CHO-K1 cells by small molecules, qHTS cell viability counter screen (AID 1346979); note: nearly all actives have a fitted effect of over 35% in size
Outline: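 CellTiter-Fluor viability check, qHTS format: wild-type CHO-K1, 16hr compound treatment, 1hr reagent incubation, fluorescence read.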

[14] = Caspase-3/7 induction in CHO-K1 cells by small molecules, qHTS assay (AID 1346980); note: nearly all actives have a fitted effect of over 15% in size
Outline: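 Wild-type CHO-K1 cells exposed to compounds for 17hr at 37 C, 5% CO2. Caspase-3/7 activity then measured by Caspase-Glo 3/7 luminescence after 30min at room temperature.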

[15] = Caspase-3/7 induction in HepG2 cells by small molecules, qHTS cell viability counter screen (AID 1346981); note: series mostly up to about 92 µM; nearly all actives have a fitted effect of over 30% in size
Outline: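 Wild-type HepG2 cells (2,000/well) were allowed to settle for 5 hr at 37 C, 5% CO2, then dosed with compounds in DMSO by pin transfer. After 16 hr at 37 C, CellTiter-Fluor was added and fluorescence read 1 hr later.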

[16] = target: Nuclear receptor subfamily 1 group I member 2 (Homo sapiens) (UniProt O75469); assay: Human pregnane X receptor (PXR) small molecule agonists, qHTS assay (AID 1346982); note: nearly all actives have a fitted effect of over 35% in size
Outline: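 PXR-Luc HepG2 cells (CYP3A4 promoter-driven luciferase) were seeded in medium with 5% charcoal-stripped FBS, left 5 hr at 37 C, then exposed to compounds in DMSO for 24 hr. Luminescence was read after ONE-Glo addition.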

[17] = target: Thyrotropin-releasing hormone receptor (Homo sapiens) (UniProt P34981); assay: qHTS assay to identify small molecule antagonists of the thyrotropin-releasing hormone receptor (TRHR) signaling pathway (AID 1346877; active = well fitted inhibition curve with a large enough effect in the repeat runs, not every such curve was filed as active; note: series mostly up to about 51 µM)
Outline: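 TRHR-expressing HEK293 cells were seeded, cultured 18 h at 37 °C, then loaded with calcium dye for 2 h. Compounds were pre-incubated 5 min at room temperature before 1 nM TRH (final) was added, and kinetic fluorescence was recorded for 3 min.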

[18] = target: Thyrotropin-releasing hormone receptor (Homo sapiens) (UniProt P34981); assay: qHTS assay to identify small molecule agonists of the thyrotropin-releasing hormone receptor (TRHR) signaling pathway (AID 1346891; calls by dose curve; note: series mostly up to about 58 µM)
Outline: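 Screening of agonists relied on calcium signalling in HEK293 cells expressing human TRHR: dye loading 2 h at 37 °C preceded compound addition and a 3-min fluorescence time course.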

[19] = qHTS assay to identify small molecule antagonists of the progesterone receptor (PR) signaling pathway - cell viability counter screen (AID 1346798); note: series mostly up to about 92 µM; nearly all actives have a fitted effect of over 50% in size
Outline: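 Following a 4 hr attachment, PR-UAS-bla HEK293T cells in charcoal-stripped FBS medium were exposed to compounds with R5020 for 16 hr; CellTiter-Glo was added and luminescence read after 30 min at room temperature.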

[20] = qHTS assay to identify small molecule agonists or antagonists of the thyroid stimulating hormone receptor (TSHR) signaling pathway - wild type cell line counter screen (AID 1259384; calls by dose curve)
Outline: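 Wild-type Hek293 cells, 800/well, 18 h at 37C, then compound with Ro20-1724 for 30 min RT. cAMP by HTRF (cAMP-d2/anti-cAMP cryptate), 1 h RT, fluorescence read. 15 concentrations, triplicates.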

Measured: Potency

Progesterone receptor (Homo sapiens), sequence (P06401 whole entry, looked up): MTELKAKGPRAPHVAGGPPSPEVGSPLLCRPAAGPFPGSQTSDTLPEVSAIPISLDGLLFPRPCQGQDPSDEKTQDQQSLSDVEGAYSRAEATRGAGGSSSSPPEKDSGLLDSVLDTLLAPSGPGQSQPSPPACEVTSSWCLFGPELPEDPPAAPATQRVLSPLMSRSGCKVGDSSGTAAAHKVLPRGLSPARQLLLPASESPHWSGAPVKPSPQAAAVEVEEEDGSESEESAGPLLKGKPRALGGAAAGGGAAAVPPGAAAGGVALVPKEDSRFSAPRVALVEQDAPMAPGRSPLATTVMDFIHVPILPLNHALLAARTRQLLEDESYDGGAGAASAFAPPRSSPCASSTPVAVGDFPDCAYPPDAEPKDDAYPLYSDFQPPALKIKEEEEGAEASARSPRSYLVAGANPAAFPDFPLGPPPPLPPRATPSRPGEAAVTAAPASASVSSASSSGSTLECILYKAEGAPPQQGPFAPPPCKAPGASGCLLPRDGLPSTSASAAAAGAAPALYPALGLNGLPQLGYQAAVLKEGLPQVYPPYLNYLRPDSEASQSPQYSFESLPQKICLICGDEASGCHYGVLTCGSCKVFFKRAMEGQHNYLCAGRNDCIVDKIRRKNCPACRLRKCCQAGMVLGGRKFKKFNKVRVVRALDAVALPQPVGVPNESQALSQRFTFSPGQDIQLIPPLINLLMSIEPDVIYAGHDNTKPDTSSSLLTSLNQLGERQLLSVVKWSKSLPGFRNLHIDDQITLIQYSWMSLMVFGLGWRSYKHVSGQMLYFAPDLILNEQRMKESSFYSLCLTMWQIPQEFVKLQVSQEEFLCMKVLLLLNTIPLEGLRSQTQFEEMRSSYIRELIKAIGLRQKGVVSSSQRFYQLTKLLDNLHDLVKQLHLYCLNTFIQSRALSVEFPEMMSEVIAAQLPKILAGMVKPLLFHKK
Nuclear receptor subfamily 1 group I member 2 (Homo sapiens), sequence (O75469 whole entry, looked up): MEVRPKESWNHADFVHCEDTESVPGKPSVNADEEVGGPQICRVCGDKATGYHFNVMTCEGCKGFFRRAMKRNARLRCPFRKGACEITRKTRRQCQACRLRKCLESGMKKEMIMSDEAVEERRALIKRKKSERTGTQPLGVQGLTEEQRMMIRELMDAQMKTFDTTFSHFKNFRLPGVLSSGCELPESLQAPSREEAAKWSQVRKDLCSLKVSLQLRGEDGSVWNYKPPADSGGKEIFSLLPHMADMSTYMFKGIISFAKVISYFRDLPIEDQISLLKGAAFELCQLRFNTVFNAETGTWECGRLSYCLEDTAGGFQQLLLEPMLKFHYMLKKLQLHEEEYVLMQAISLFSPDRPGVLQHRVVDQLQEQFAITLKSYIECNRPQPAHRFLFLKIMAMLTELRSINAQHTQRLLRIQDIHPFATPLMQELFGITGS
Thyrotropin-releasing hormone receptor (Homo sapiens), sequence (P34981 whole entry, looked up): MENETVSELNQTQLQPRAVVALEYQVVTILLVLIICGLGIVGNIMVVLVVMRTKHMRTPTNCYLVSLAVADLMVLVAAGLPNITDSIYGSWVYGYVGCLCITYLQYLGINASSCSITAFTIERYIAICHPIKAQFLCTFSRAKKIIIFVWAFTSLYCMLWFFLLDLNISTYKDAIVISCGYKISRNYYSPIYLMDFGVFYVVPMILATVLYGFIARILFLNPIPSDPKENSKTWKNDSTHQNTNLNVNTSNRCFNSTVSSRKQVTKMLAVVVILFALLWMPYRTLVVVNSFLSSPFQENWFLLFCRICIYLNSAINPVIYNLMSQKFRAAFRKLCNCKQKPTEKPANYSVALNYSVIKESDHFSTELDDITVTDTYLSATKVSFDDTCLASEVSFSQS
Thyrotropin receptor (Homo sapiens), sequence (P16473 whole entry, looked up): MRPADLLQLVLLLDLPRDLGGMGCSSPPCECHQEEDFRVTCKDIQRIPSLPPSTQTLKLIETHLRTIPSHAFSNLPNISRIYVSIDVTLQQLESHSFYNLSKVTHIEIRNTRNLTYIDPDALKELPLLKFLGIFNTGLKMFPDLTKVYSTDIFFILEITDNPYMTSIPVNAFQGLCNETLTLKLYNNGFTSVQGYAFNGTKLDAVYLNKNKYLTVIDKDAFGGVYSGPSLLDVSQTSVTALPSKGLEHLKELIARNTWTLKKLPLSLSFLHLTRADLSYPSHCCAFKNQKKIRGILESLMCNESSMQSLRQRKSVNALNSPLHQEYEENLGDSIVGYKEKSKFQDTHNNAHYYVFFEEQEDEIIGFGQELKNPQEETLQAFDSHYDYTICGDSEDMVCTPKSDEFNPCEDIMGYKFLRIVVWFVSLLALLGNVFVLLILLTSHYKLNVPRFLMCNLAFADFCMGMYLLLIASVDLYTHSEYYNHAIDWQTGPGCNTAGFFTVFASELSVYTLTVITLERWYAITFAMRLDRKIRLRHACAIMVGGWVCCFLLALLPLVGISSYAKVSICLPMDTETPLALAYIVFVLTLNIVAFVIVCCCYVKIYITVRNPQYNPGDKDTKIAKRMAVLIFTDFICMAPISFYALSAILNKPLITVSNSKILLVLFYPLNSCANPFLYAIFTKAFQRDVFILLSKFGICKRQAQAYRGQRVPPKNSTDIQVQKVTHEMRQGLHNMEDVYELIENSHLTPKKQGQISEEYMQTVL
Estrogen receptor (Homo sapiens), sequence (P03372 whole entry, looked up): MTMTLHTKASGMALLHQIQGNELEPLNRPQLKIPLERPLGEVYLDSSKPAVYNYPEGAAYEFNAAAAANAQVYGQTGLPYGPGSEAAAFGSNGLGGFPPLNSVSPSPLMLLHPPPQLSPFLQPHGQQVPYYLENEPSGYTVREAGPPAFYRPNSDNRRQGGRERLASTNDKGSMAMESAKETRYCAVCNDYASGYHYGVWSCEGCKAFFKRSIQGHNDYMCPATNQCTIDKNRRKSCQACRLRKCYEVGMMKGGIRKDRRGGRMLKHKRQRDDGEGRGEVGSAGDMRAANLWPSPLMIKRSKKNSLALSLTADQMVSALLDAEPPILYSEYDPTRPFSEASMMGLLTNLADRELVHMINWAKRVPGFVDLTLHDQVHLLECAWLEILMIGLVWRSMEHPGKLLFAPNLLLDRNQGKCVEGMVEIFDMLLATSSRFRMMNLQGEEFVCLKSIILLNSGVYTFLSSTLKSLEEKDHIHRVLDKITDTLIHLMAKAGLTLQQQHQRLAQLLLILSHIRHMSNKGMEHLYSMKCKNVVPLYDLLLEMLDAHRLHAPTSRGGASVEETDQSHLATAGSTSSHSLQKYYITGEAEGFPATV

CCOCCOCC
not listed: [17] | [18] | [19] | [20]
inactive: all other assays above

CC(=O)OC1CCCCC1C(C)(C)C (stereo unspecified)
not listed: [19] | [20]
inactive: all other assays above

CC(C)(C)NC[C@H](O)COc1cccc2c1CCCC2=O
not listed: [3] | [20]
inactive: all other assays above

CCC(C)C(C)=O (stereo unspecified)
not listed: [20]
inactive: all other assays above

CC(S)C(C)S (stereo unspecified)
not listed: [8] | [20]
inactive: all other assays above

CCCCCCCCCCCCCCC(=O)NC(CO)CCCCCCCCCCCCCC (stereo unspecified)
not listed: [3] | [19]
inactive: all other assays above

[O-][n+]1cccc(/C(Cl)=N/OC[C@@H](O)CN2CCCCC2)c1
not listed: [3] | [20]
inactive: all other assays above

CNCCS(=O)(=O)O
not listed: [2] | [16] | [19]
inactive: all other assays above

CC1=NN(c2ccc(S(=O)(=O)O)cc2)C(=O)C1
not listed: [2] | [10]
inactive: all other assays above

CC(C)=CCC/C(C)=C/COC=O
not listed: [2] | [10]
inactive: all other assays above

C=C(C)[C@@H]1CC=C(C)C(=O)C1
not listed: [2] | [10] | [17] | [18]
inactive: all other assays above

Cn1c(=O)c2c(ncn2CCO)n(C)c1=O
not listed: [2]
inactive: all other assays above

CC(C)OC(=O)CCC(=O)OC(C)C
not listed: [2]
inactive: all other assays above

CC1=C(C(=O)O)N2C(=O)[C@@H](NC(=O)[C@H](N)c3ccccc3)[C@H]2SC1
not listed: [3] | [10] | [12] | [20]
inactive: all other assays above

C=CCOC(=O)CCCCCC
not listed: [2]
inactive: all other assays above

OC[C@@H](O)C(O)[C@@H](O)CO (stereo partly specified)
not listed: [2]
inactive: all other assays above
